KCNK3 block: human KCNK3 channel inhibition, primary screen; 0.84% of 340,000 active; O14649; B-score at 10 µM; AID 602410; CHO-KCNK3 thallium flux, FluxOR fluorescence; hits give low values;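 active = B-score under library mean minus 4 SD, starting fluorescence ratio at most library mean plus 5 SD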;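 also: more negative B-score means stronger inhibition of thallium flux through KCNK3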
KCNK9 block: inhibitors of human KCNK9 two-pore domain potassium channel; 1.2% of 310,000 active; AID 488922; HEK293 KCNK9, FluxOR thallium flux fluorescence; hits give low values; B-score at 10 µM;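 active = ratio B-score over 3 SD below the library mean, with starting fluorescence within 5 SD of its mean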;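 also: negative B-score means less thallium flux so channel inhibition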
TMEM16A inh: blocks the mouse calcium-activated chloride channel TMEM16A; Q8BHY3; HEK293 TMEM16A/YFP iodide influx fluorescence, ionomycin; normalized B-score (activity score, 25-100; higher = stronger inhibition) at 10 µM; 1.2% of 310,000 active; AID 588511;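 active = ratio plate-corrected score three or more library SD toward inhibition, starting fluorescence score within five deviations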;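 also: score derived from kinetic fluorescence span divided by baseline fluorescence per well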
ANO1 activ: mouse TMEM16A channel activation, primary screen. B-score at 10 µM. HEK293 TMEM16A/YFP-H148Q/I152L, iodide quench fluorescence; hits give low values. 0.3% of 340,000 active;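 active = fluorescence-ratio B-score plate-corrected deviation score at least 3 library SD below zero, with starting fluorescence score within 5 deviations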;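 also: channel opened by trigger with iodide after compound preincubation; score built on the fluorescence ratio of max minus min over baseline; more negative score means more quench and so TMEM16A activation or potentiation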
Kir21 inh: inhibitors of mouse Kir2.1 inward-rectifier potassium channel; P35561; HEK293-Kir2.1, FluxOR thallium flux fluorescence; hits give low values; B-score at 10 µM; 0.85% of 310,000 active;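 active = fluorescence ratio B-score at or below minus 3 SD of library scores, with starting-brightness B-score within 2 SD, cut at about -4.2 in these data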;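 also: channel flux triggered by added potassium and thallium sulfate stimulus; B-score of peak minus minimum fluorescence over baseline after thallium stimulus; more negative B-score means stronger Kir2.1 block with less thallium influx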
Target sequence (P35561 whole entry, looked up): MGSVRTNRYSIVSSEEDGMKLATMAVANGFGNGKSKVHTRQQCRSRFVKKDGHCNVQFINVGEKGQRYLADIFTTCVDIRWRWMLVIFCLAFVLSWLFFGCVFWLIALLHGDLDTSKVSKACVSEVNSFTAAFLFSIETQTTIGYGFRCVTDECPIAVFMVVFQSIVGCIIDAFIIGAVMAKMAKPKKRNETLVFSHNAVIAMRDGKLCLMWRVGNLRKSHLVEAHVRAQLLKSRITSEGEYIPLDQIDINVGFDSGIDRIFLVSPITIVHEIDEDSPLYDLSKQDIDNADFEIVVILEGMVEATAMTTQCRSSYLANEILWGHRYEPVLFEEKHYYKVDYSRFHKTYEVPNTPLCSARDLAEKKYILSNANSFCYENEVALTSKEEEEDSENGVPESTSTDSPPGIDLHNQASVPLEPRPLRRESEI
KCNK9 inh conf: human KCNK9 inhibitor confirmation. inhibition, % at 10 µM. HEK293 KCNK9 cells, FluxOR thallium flux fluorescence. AID 492992. 43% of 4,900 active. shares compounds with KCNK9 block;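 active = thallium signal inhibited by more than 5 SD of the compound-free buffer control wells, on both duplicate plates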;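 also: 0% = assay buffer control wells without compound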
Kir2-1 spec: mouse Kir2.1 off-target activity of KCNK9 modulators; shares compounds with KCNK9 block; Kir2.1 cells, FluxOR thallium flux fluorescence; inhibition, % at 10 µM; 4% of 4,900 active; AID 492993;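 active = thallium signal drop more than 5 SD beyond the mean of the no-compound control wells, seen in both duplicate plates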;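 also: signal is fluorescence rise after thallium addition divided by baseline fluorescence; plate controls were assay buffer only for no effect and full block by chlorpromazine control for full effect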
HEK293 Tl ctr: second counter-screen for KCNK9 modulators: effect in non-induced cells. shares compounds with KCNK9 block. 40% of 4,900 active. inhibition, % at 10 µM. non-induced KCNK9-HEK293, FluxOR thallium flux;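 active = thallium signal drop beyond 5 SD of the untreated control mean, on both duplicate plates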;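 also: plate controls were buffer only IC0 wells for no effect and SID17386958 at its maximal inhibitory level for full effect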
* marks the source's active call; other numbers are inactive results; i = inactive; . = no result shown. Sampled rows, rich in hits. Any-hit rate of the full collection: about 3.5%.

SMILES	KCNK3 block	KCNK9 block	TMEM16A inh	ANO1 activ	Kir21 inh	KCNK9 inh conf	Kir2-1 spec	HEK293 Tl ctr
CCOC(=O)c1c(C)[nH]c(C(=O)C(C)Cl)c1C (configuration not stated)	i	i	i	i	1.46	.	.	.
Cc1c(C(=O)OCC(=O)NCc2ccco2)cccc1[N+](=O)[O-]	i	.	.	i	.	.	.	.
COc1ccccc1OCCCCCc1c(C)n[nH]c1C	i	i	i	i	-1.39	.	.	.
CC(=O)OC1CC(C)(C)N(OC(=O)CCCN2C(=O)c3ccccc3C2=O)C(C)(C)C1	i	i	i	i	1.77	i	i	i
Cc1ccc(CN2CCN(/N=C/c3ccc(C)s3)CC2)c(C)c1	i	i	i	i	-0.45	i	i	i
Cn1c(=O)c2c(nc(SCC(=O)NCC3CCCO3)n2Cc2ccc(F)cc2)n(C)c1=O (configuration not stated)	i	i	i	i	0.25	.	.	.
Cc1ccc(S(=O)(=O)N2CCN(CC(=O)NC(=O)NCc3ccccc3)CC2)cc1C	i	i	i	i	0.81	.	.	.
CC(C)c1ccc(OCc2ccc(C(=O)NN3CCN(C)CC3)o2)cc1	i	i	i	i	1.64	.	.	.
CC/C(=N/Nc1ccccc1Cl)c1cnnc(-c2ccccc2)n1	i	-13.5*	i	i	-0.4	i	i	38.0%*
Cc1cc(NC(=O)CSCC(=O)N(C)Cc2c(F)cccc2Cl)no1	i	i	i	i	-0.01	.	.	.
C(#Cc1ccccc1)CN1CCCCC1	i	i	i	i	0.46	.	.	.
O=C(OC(c1ccccc1)c1nccc2ccccc12)c1cccc([N+](=O)[O-])c1 (configuration not stated)	i	-13*	i	i	0.88	40.0%*	i	47.5%*
Cc1ccccc1/C=C1\SC(=S)N(/N=C/c2cc([N+](=O)[O-])ccc2O)C1=O	i	i	i	i	0.14	.	.	.
O=[N+]([O-])c1cc(CN2CCN(c3cccc(C(F)(F)F)c3)CC2)c2cccnc2c1O	i	i	i	i	-0.11	i	i	i
Brc1ccc(N/N=C(/N=Nc2nn[nH]n2)c2ccccc2)cc1	i	i	i	i	-0.58	i	i	i
CC(C)(C)c1ccc(-c2noc(-c3ccc4c(c3)CCO4)n2)cc1	i	i	i	i	-0.11	.	.	.
C=CCn1c(C)c(C(C)=O)c(N2CCN(C(c3ccccc3)c3ccccc3)CC2)nc1=S	i	-8.15*	i	i	3.64	37.0%*	i	i
COc1ccc(OC)c(C(=O)NC(CC(N)=O)c2ccc(N3CCC(Cc4ccccc4)CC3)c([N+](=O)[O-])c2)c1 (configuration not stated)	i	-10.9*	i	i	-1.78	55.0%*	i	i
O=C(COc1ccccc1C(=O)Nc1ccccc1)c1ccc(Br)cc1	i	-9.55*	i	i	0.47	35.0%*	i	i
Cc1nn(Cc2ccccc2)c(Cl)c1C(=O)OCc1nnc(-c2ccc(Cl)cc2)o1	i	i	i	i	-0.6	i	i	i
CC(C)(C)N1C(=O)[C@H]2[C@@H](c3ccc(Br)cc3)N3C(=O)N(c4cccc(Cl)c4)C(=O)[C@@]3(Cc3ccccc3)[C@H]2C1=O	i	-8.44*	i	i	-0.55	i	i	26.0%*
COc1ccc(-c2csc(NC(=O)C3COc4ccccc4O3)n2)cc1OC (configuration not stated)	-10.4*	-16.1*	i	i	0.01	64.0%*	i	i
COc1ccc(OC)c(NC(=O)CSc2ccccc2)c1	i	i	i	i	-0.22	.	.	.
CC(C)CCNC(=O)[C@H](CSCc1ccccc1)N1Cc2ccccc2C1=O	i	i	i	i	0.38	i	i	i
COc1ccccc1OCCOc1ccc(/C=C2/C(=N)N3OC(C)=CC3=NC2=O)cc1OC	i	i	i	i	-0.03	.	.	.
SMILES	KCNK3 block	KCNK9 block	TMEM16A inh	ANO1 activ	Kir21 inh	KCNK9 inh conf	Kir2-1 spec	HEK293 Tl ctr
CC(=O)Nc1ccc(S(=O)(=O)Nc2cc(C)cn(Cc3ccccc3)c2=O)cc1	i	i	i	i	0.98	.	.	.
O=c1[nH]cnc2c1c(-c1ccccc1)cn2-c1cccc(Cl)c1	i	-12.7*	i	i	2.01	51.5%*	i	i
CCC(=O)N(CCC(Cc1ccccc1)c1ccc2c(c1)OCO2)Cc1ccccc1F (configuration not stated)	i	-12.6*	i	i	2.55	65.0%*	i	31.5%*
CCN(C(=O)COC(=O)c1ccccc1NCCO)c1cccc2ccccc12	i	i	i	i	-2.78	.	.	.
CN(c1ccccc1)S(=O)(=O)c1ccc(C(=O)NCc2ccccn2)cc1	i	i	i	i	-0.09	.	.	.
CC(=O)c1ccc(NC(=O)NC2CC(=O)N(c3ccc4c(c3)OCCO4)C2)cc1 (configuration not stated)	i	i	i	i	1.11	.	.	.
Cc1ccc(SCc2nc3ccccc3n2CC(=O)Nc2ccc(Cl)cc2)cc1	i	i	i	i	-0.12	.	.	.
Cc1nc2ccccc2cc1OCc1ccc(Cl)cc1	i	i	i	i	1.49	.	.	.
O=C(N1CCOCC1)N1c2ccccc2Sc2ccccc21	i	i	i	i	-2.94	.	.	.
OC(c1ccccc1)c1nc2ccccc2[nH]1 (configuration not stated)	i	i	i	i	0	.	.	.
O=[N+]([O-])c1cccc(S(=O)(=O)[N-]c2nc3ccccc3nc2-n2cc[n+](Cc3ccccc3)c2)c1	i	i	i	i	-0.01	.	.	.
CC(C)(C)N(Cc1ccccc1)C(=O)c1ccc(Cl)cc1[N+](=O)[O-]	i	i	i	i	-0.01	i	i	i
O=C1c2ccccc2/C(=C\c2ccc(Br)s2)N1c1ccccc1	i	.	.	i	.	.	.	.
CNC(=S)N(CCN(C)C)Cc1cc2cc3c(cc2[nH]c1=O)OCO3	i	i	i	i	-0.91	.	.	.
CC(C)(C)c1csc(NC(=O)C2COc3ccccc3O2)n1 (configuration not stated)	i	i	i	i	-0.2	.	.	.

Compound activity deposited in PubChem by Johns Hopkins Ion Channel Center.
